Measurements reported in PubChem BioAssay (NCATS).
Several values for one entry are separate records, joined by “and”; a condition that tells them apart may be missing. Equal values may be shown once. Results filed as inconclusive are left out. Entries that show only a call come without a potency. Activity calls are given as the source filed them. Unless noted, calls come from the whole dose curve; as a rule, active = well fitted curve in the direction sought with a large enough effect; inconclusive = small, poorly fitted or top-dose-only effect, or another doubt; inactive = no such curve, though single readings can be large; an effect the other way counts as inactive or inconclusive. Where a SMILES comes first, the peptide text is derived from it. [ ]: non-standard residue; d: D form. ξ: configuration not given here. ξLac(3-iPr) = CC(C)CC(O)C(=O)O; NMeV = CN[CH](C(=O)O)C(C)C; βAla = NCCC(=O)O

Key:
[1] = target: Glutathione peroxidase 1 (Homo sapiens) (UniProt P07203); test: Primary qHTS Assay for Inhibitors of Recombinant Selenoprotein Glutathione Peroxidase 1 (GPX1) (AID 1845191); note: nearly all actives have a fitted effect of over 65% in size; note: potency is the fitted concentration of half-maximal effect
Chain of Glutathione peroxidase 1 (Homo sapiens) (P07203 whole entry, looked up): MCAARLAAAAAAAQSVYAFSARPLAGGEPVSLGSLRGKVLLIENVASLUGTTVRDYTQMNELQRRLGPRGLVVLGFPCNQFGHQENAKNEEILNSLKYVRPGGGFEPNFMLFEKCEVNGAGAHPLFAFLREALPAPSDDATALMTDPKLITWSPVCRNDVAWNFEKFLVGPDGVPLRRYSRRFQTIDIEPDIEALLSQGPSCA
Method in brief: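 10 nM GPX1 + cpd, 30 min RT; start w/ 1 mM GSH, 0.5 mM cumene hydroperoxide, 0.5 mM NADPH, 100 nM GR, 0.01% BSA; buffer 50 mM Tris-HCl pH 7.5, 2 mM EDTA, 150 mM NaCl; Fl 340/450, 0 & 15 min.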

[2] = target: Phospholipid hydroperoxide glutathione peroxidase GPX4 (Homo sapiens) (UniProt P36969); test: Primary qHTS Assay for Inhibitors of Recombinant Selenoprotein Glutathione Peroxidase 4 (GPX4) (AID 1845192); note: nearly all actives have a fitted effect of over 65% in size
Chain of Phospholipid hydroperoxide glutathione peroxidase GPX4 (Homo sapiens) (P36969 whole entry, looked up): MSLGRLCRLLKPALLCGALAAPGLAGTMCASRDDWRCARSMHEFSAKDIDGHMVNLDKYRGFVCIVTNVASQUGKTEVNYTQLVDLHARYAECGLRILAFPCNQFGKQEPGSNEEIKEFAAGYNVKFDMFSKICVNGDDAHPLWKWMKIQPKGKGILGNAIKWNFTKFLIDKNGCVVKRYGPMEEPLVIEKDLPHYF
Method in brief: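 NADPH consumption, followed by fluorescence at 340/450 nm between 0 and 15 min, reports GPX4 activity via coupled glutathione reductase (100 nM). Enzyme 200 nM was pre-exposed to compound 30 min; 0.5 mM cumene hydroperoxide and 1 mM GSH served as substrates.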

[3] = target: Luciferin 4-monooxygenase (Photinus pyralis) (UniProt P08659); test: Primary firefly luciferase (FLuc) qHTS assay for identification of artifact compounds. (AID 1845220); note: nearly all actives have a fitted effect of over 60% in size
Method in brief: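 FLuc 10 nM; luciferin 10 uM; ATP 10 uM; Tris-acetate pH 7.6, Mg-acetate 10 mM; 15 min RT preincubation; 5 min reaction; luminescence.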

[4] = system: Nanoluciferase (engineered Oplophorus gracilirostris luciferase); test: Primary Nanoluciferase (NLuc) qHTS assay for identification of artifact compounds. (AID 1845222);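 note: NLuc secreted into diluted conditioned medium of S16 cells; series mostly up to about 54 µM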
Method in brief: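 NLuc from S16 cell medium (1:55) plus test compounds, 15 min, room temperature. Luminescence after Nano-Glo (1:100) addition, 5 min.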

[5] = Primary redox qHTS assay for identification of artifact compounds. (AID 1845223)
Method in brief: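 Amplex Red (25 uM) and HRP (250 mU/mL) in HBSS, with compounds for 15 min, then 250 uM DTT for 30 min, room temperature, dark. Fluorescence 525/598 nm read; normalized to DMSO and 10 uM DA3003; Hill fit.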

[6] = qHTS drug screen for cell cycle checkpoint inhibitors in PARPi-resistant BRCA-mutant ovarian cancer cell lines. (AID 1963452; calls by dose curve); conditions: PEO1/OlaR viability, CellTiter-Glo luminescence, 96 h, stronger effect = lower value
Method in brief: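 PEO1, PEO4 and PEO1/OlaR ovarian cancer cells, 600 per well, exposed 96 h at 37C to a dilution series. Viability read by CellTiter-Glo luminescence, normalized to DMSO and empty wells; activity summarized as Z-AUC.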

[7] = Primary fluorescence-based thiol-reactive (MSTI) qHTS assay for identification of artifact compounds. (AID 1845221); note: nearly all actives have a fitted effect of over 65% in size; note: potency is the fitted concentration of half-maximal effect;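 for activity change, negative = thiol reactive: series mostly up to about 54 µM; thiol-reactive compounds lower the probe fluorescence signal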
Method in brief: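 First, 4 uM MSTI in 2% DMSO/PBS pH 7.4 was dispensed; next, compounds were added; then plates sat 1 h at room temperature without light. Finally, emission at 598 nm was recorded.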

[8] = measured here: PEO1 parental Z-AUC

## O=C(/C=C/c1cccc(S(=O)(=O)Nc2ccccc2)c1)NO
[1]
  Potency: inactive
[2]
  Potency: inactive
[3]
  Potency: inactive
[4]
  Potency: inactive
[5]
  Potency: inactive
[6]
  Z-AUC: -0.934 (inactive)
[6]; [8]
  Z-AUC: -1.03
[6]; measured here: PEO4 Z-AUC
  Z-AUC: -1.35

## C/C=C/c1ccc(O[C@@H]2O[C@H](CO)[C@@H](O)[C@H](O)[C@H]2O)c(OC)c1
[1]
  Potency: inactive
[2]
  Potency: inactive
[3]
  Potency: inactive
[5]
  Potency: inactive

## CCCCNc1ncc2c(-c3ccc(CN4CCN(C)CC4)cc3)cn(C3CCC(O)CC3)c2n1 (configuration not stated)
[1]
  Potency: inactive
[2]
  Potency: inactive
[3]
  Potency: inactive
[4]
  Potency: inactive
[6]
  Z-AUC: -1.53 (inactive) and -0.825 (inactive)
[6]; [8]
  Z-AUC: -1.06 and -0.682
[6]; measured here: PEO4 Z-AUC
  Z-AUC: -1.13 and -0.785

## COc1cc(-c2ncn(/C=C\C(=O)OC(C)C)n2)cc(C(F)(F)F)c1
[1]
  Potency: inactive
[2]
  Potency: inactive
[7]
  Potency: inactive
[4]
  Potency: inactive

## C[C@@H]1O[C@@H](O[C@H]2[C@H](OC(=O)[C@]34CCC(C)(C)C[C@H]3C3=CCC5[C@@]6(C)C[C@H](O)[C@H](O[C@@H]7O[C@H](CO)[C@@H](O)[C@H](O)[C@H]7O)[C@@](C)(CO)C6[C@H](O)C[C@@]5(C)[C@]3(C)CC4)OC[C@H](O)[C@@H]2O)[C@H](O)[C@H](O)[C@H]1O[C@@H]1OC[C@@H](O)[C@H](O[C@@H]2OC[C@](O)(CO)[C@H]2O)[C@H]1O (some centres not stated)
[1]
  outcome: inactive [at 9.52 µM]
[2]
  outcome: inactive [at 9.73 µM]
[7]
  activity change, negative = thiol reactive: 350% [at 11.5 µM] (inactive)
[4]
  activity, negative = inhibition: 0% [at 11.6 µM] (inactive)
[5]
  redox activity (% of DA3003): 8.55% [at 11.5 µM] (inactive)

## CN1CCN(c2ccc(C(=O)Nc3n[nH]c4ccc(Cc5cc(F)cc(F)c5)cc34)c(NC3CCOCC3)c2)CC1
[1]
  Potency: inactive
[2]
  Potency: inactive
[3]
  Potency: inactive
[4]
  Potency: inactive
[5]
  Potency: inactive
[6]
  Z-AUC: -0.903 (inactive)
[6]; [8]
  Z-AUC: -1.2
[6]; measured here: PEO4 Z-AUC
  Z-AUC: -1.38

## Nc1nc2c(c(N3CCNCC3)n1)CCC1=C2[C@@H]2CCCC[C@@H]2O1
[1]
  Potency: inactive
[2]
  Potency: inactive
[3]
  Potency: inactive
[4]
  Potency: inactive
[5]
  Potency: inactive

## c1cc(Nc2cc(C3CC3)[nH]n2)nc(Nc2ccc3nc[nH]c3c2)n1
[1]
  Potency: inactive
[2]
  Potency: inactive
[3]
  Potency: inactive
[4]
  Potency: inactive
[5]
  Potency: inactive
[6]
  Z-AUC: -1.72 (inactive)
[6]; [8]
  Z-AUC: -2.08
[6]; measured here: PEO4 Z-AUC
  Z-AUC: -2.23

## CC(C)CC1OC(=O)C2CCCN2C(=O)CCNC(=O)C(Cc2ccccc2)NC(=O)C(C(C)C)N(C)C(=O)C(C(C)C)N(C)C1=O (configuration not stated) (cyclo([ξLac(3-iPr)][NMeV][NMeV]F[βAla]P); configuration not given here)
[1]
  Potency: inactive
[2]
  Potency: inactive
[7]
  Potency: inactive
[4]
  Potency: inactive

## CC1COC(Nc2ccc3ncnc(Nc4ccc(OCc5nccs5)c(Cl)c4)c3c2)=N1 (configuration not stated)
[1]
  Potency: inactive
[2]
  Potency: inactive
[7]
  Potency: inactive
[5]
  Potency: inactive

## CCN1CCN(Cc2ccc(NC(=O)c3ccc(C)c(NC(=O)c4cncc(-c5cccs5)c4)c3)cc2C(F)(F)F)CC1
[1]
  Potency: inactive
[2]
  Potency: inactive
[7]
  Potency: inactive
[4]
  Potency: inactive
[5]
  Potency: inactive
[6]
  Z-AUC: -1.84 (inactive)
[6]; [8]
  Z-AUC: -1.46
[6]; measured here: PEO4 Z-AUC
  Z-AUC: -0.887

## CC(=O)C1=CCC2C3CCC4CC(O[C@@H]5O[C@H](CO)[C@@H](O[C@@H]6O[C@@H](C)[C@H](O)[C@@H](O)[C@H]6O)[C@H](O)[C@H]5O[C@@H]5O[C@H](CO)[C@@H](O)[C@H](O)[C@H]5O)CCC4(C)C3CCC12C (some centres not stated)
[1]
  Potency: inactive
[2]
  Potency: inactive
[7]
  Potency: inactive
[4]
  Potency: inactive
[5]
  Potency: inactive

## O=[N+]([O-])c1cccc2[nH]c(CNc3nc(N4CCOCC4)nc4c3ncn4-c3ccsc3)nc12
[1]
  Potency: inactive
[2]
  Potency: inactive
[7]
  Potency: 10.6 µM (active)
[4]
  Potency: inactive
[5]
  Potency: inactive

## O=C1NC2CCc3nc4ccccc4c(=O)n3C2=Nc2ccccc21 (configuration not stated)
[1]
  Potency: inactive
[2]
  Potency: inactive
[7]
  Potency: inactive
[4]
  Potency: inactive
[5]
  Potency: inactive

## OC/C=C/c1ccc(O[C@@H]2O[C@H](CO)[C@@H](O)[C@H](O)[C@H]2O)cc1
[1]
  Potency: inactive
[2]
  Potency: inactive
[4]
  Potency: inactive
[5]
  Potency: inactive

## c1ccc(N2CCN(CCc3nn[nH]n3)CC2)cc1
[1]
  Potency: inactive
[2]
  Potency: inactive
[4]
  Potency: inactive
[5]
  Potency: inactive

## COC(=O)CC1CC(c2ccc(O)cc2)=NO1 (configuration not stated)
[1]
  Potency: inactive
[2]
  Potency: inactive
[7]
  Potency: inactive
[4]
  Potency: inactive
[5]
  Potency: inactive

## CC(=O)OC1CC2(C)C3=CCC4(C)C5C(O)C(O)C(C(C)C)C5(C)CCC4(C)C3CCC2C(C)(C)C1OC1OC(CO)C(O)C(O)C1O (configuration not stated)
[1]
  Potency: inactive
[2]
  Potency: inactive
[7]
  Potency: inactive
[4]
  Potency: inactive
[5]
  Potency: inactive

## C/C=C/c1ccc2c(c1)[C@@H](C)[C@H](c1ccc(O)cc1)O2
[1]
  Potency: inactive
[2]
  Potency: inactive
[7]
  Potency: inactive
[4]
  Potency: inactive
[5]
  Potency: inactive

## Cc1ccccc1NC(=O)Nc1ccc(CC(=O)N(C)[C@@H](CC(C)C)C(=O)NCC[C@H](NC(=O)[C@@H]2CCCN2S(=O)(=O)c2cc(Cl)cc(Cl)c2)C(=O)O)cc1
[1]
  Potency: inactive
[2]
  Potency: inactive
[7]
  Potency: inactive
[4]
  Potency: inactive
[5]
  Potency: inactive

## C[C@@H]1O[C@@H](O[C@H]2[C@H](O[C@H]3CC[C@@]4(C)C(CC[C@]5(C)C4C=C[C@]46OC[C@@]7(CCC(C)(C)C[C@H]74)[C@@H](O)C[C@]65C)[C@]3(C)CO)O[C@H](CO)[C@@H](O)[C@@H]2O[C@@H]2O[C@H](CO)[C@@H](O[C@@H]3O[C@@H](C)[C@H](O)[C@@H](O)[C@H]3O)[C@H](O)[C@H]2O)[C@H](O)[C@H](O)[C@H]1O (some centres not stated)
[1]
  Potency: inactive
[2]
  Potency: inactive
[7]
  activity change, negative = thiol reactive: 81.1% [at 11.5 µM] (inactive)
[4]
  activity, negative = inhibition: -2% [at 11.6 µM] (inactive)
[5]
  redox activity (% of DA3003): 9.95% [at 11.5 µM] (inactive)

## C=CC(C)(C)c1[nH]c2cc3c(cc2c1CC1NC(=O)C2CCCN2C1=O)C=CC(C)(C)O3 (configuration not stated)
[1]
  Potency: inactive
[2]
  Potency: inactive
[4]
  Potency: inactive
[5]
  Potency: inactive

## Cn1c2ccc(F)cc2c2c(C(=O)N3CCCC3)cn(-c3ccccc3)c(=O)c21
[1]
  Potency: 18 µM (active)
[3]
  Potency: inactive
[7]
  Potency: inactive
[4]
  Potency: inactive
[5]
  Potency: inactive
